From PubChem BioAssay (Tox21) come the findings set out here.

Records with an inconclusive call do not appear. Unmarked numbers belong to inactive results. Activity calls are given as the source filed them. Unless noted, calls follow the shape of the full dose curve.

Experiment [1] is described as follows: qHTS assay to identify small molecule agonists of the peroxisome proliferator-activated receptor delta (PPARd) signaling pathway - cell viability counter screen (AID 743211; active = well fitted curve in the direction sought with a large enough effect in the repeat runs; an effect the other way counts as inactive or inconclusive; also: nearly all actives have a fitted effect of over 55% in size). Summed up:
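Following 5 h plating at 37 C and 5% CO2, PPARd UAS-bla HEK293H cells took up test compounds for 17 h. Viability was quantified by luminescence 30 min after CellTiter-Glo addition at room temperature.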

The nature of experiment [2]: qHTS assay to identify small molecule antagonists of the peroxisome proliferator-activated receptor delta (PPARd) signaling pathway - cell viability counter screen (AID 743213; active = well fitted curve in the direction sought with a large enough effect in the repeat runs; an effect the other way counts as inactive or inconclusive; also: nearly all actives have a fitted effect of over 50% in size). Summed up:
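In this counter screen, HEK293H cells carrying a UAS-beta-lactamase reporter are co-treated with test compounds and 300 nM L165041 (final) for 17 h at 37 C; cell viability is quantified by CellTiter-Glo luminescence.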
On the technique in general: qHTS replaces the single test concentration by a dilution series.

For experiment [3], the target named is Bile acid receptor (Homo sapiens) (UniProt Q96RI1). Description: qHTS assay to identify small molecule antagonists of the farnesoid-X-receptor (FXR) signaling pathway (AID 743217; active = well fitted inhibition curve with a large enough effect in the signal ratio in the repeat runs, not every such curve was filed as active; the % refers to the signal ratio). Summed up: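 FXR-UAS-bla HEK 293T cells (beta-lactamase reporter) given compound plus chenodeoxycholic acid (50 uM final), 16 h at 37C. LiveBLAzer B/G FRET substrate added for 2 h at room temperature; fluorescence read.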
Chain of Bile acid receptor (Homo sapiens) (Q96RI1 whole entry, looked up): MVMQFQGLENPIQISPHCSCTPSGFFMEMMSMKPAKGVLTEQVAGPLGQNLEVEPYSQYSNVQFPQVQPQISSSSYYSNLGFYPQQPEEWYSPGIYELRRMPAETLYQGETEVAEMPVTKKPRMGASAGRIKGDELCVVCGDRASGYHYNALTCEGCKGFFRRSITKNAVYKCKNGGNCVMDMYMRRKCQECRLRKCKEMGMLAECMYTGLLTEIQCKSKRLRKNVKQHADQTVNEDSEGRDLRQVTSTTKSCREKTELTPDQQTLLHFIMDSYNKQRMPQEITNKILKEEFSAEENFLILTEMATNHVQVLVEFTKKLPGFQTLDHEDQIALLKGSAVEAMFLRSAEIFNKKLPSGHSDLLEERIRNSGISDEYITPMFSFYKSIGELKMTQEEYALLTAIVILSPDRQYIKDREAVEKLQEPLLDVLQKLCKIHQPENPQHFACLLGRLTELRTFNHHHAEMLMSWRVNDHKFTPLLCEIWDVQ

Experiment [4] in a line: qHTS assay to identify small molecule agonists of the farnesoid-X-receptor (FXR) signaling pathway - cell viability counter screen (AID 743218; active = well fitted curve in the direction sought with a large enough effect in the repeat runs; an effect the other way counts as inactive or inconclusive; also: nearly all actives have a fitted effect of over 45% in size). Summed up: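 FXR-UAS-bla HEK 293T cells exposed to compounds for 16 h at 37C. Cytotoxicity read in the same wells by CellTiter-Glo luminescence after 30 min at room temperature, following the beta-lactamase FRET read.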
For experiment [5], the target named is Bile acid receptor (Homo sapiens) (UniProt Q96RI1). Description: qHTS assay to identify small molecule agonists of the farnesoid-X-receptor (FXR) signaling pathway (AID 743220; active = well fitted activation curve with a large enough effect in the signal ratio in the repeat runs, not every such curve was filed as active; the % refers to the signal ratio). Summed up: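 Beta-lactamase reporter under UAS control in GeneBLAzer FXR HEK 293T cells (5000/well) measured with LiveBLAzer FRET substrate after 2 h at room temperature. Compound exposure lasted 16 h at 37C.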

A short description of experiment [6]: qHTS assay to identify small molecule antagonists of the farnesoid-X-receptor (FXR) signaling pathway - cell viability counter screen (AID 743221; active = well fitted cell-killing curve with a large enough effect in the repeat runs, not every such curve was filed as active; also: nearly all actives have a fitted effect of over 50% in size). Summed up:
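Compound effects on cell number were measured as CellTiter-Glo luminescence in HEK 293T cells expressing FXR-UAS-bla, after 16 h at 37 C with 50 uM CDCA (final).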

Experiment [7] has as its target Vitamin D3 receptor (Homo sapiens) (UniProt P11473). Description: qHTS assay to identify small molecule agonists of the vitamin D receptor (VDR) signaling pathway (AID 743222). Also: potency is read from the fitted curve at half-maximal effect. In outline:
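VDR-bla cells plated 4 h at 37 C, then exposed to compounds for 16 h at 37 C. Beta-lactamase reporter activity measured by fluorescence after 2 h room-temperature loading with LiveBLAzer B/G FRET substrate.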

A short description of experiment [8]: qHTS assay to identify small molecule agonists of the vitamin D receptor (VDR) signaling pathway - cell viability counter screen (AID 743224; active = well fitted curve in the direction sought with a large enough effect in the repeat runs; an effect the other way counts as inactive or inconclusive; also: series mostly up to about 63 µM; nearly all actives have a fitted effect of over 50% in size). Summed up: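 VDR-bla cells, 4 h after plating, exposed to compounds for 16 h at 37C; viability then read in the same wells as CellTiter-Glo luminescence after 30 min at room temperature, following the bla FRET read.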

Experiment [9] can be described thus: qHTS assay to identify small molecule antagonists of the vitamin D receptor (VDR) signaling pathway - cell viability counter screen (AID 743225; active = well fitted curve in the direction sought with a large enough effect in the repeat runs; an effect the other way counts as inactive or inconclusive; also: nearly all actives have a fitted effect of over 50% in size). In outline: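 In this counter screen, VDR-bla HEK 293T cells receive test compound plus 3 nM final calcitriol for 16 h at 37C. Room-temperature steps of 2 h with the beta-lactamase substrate, then 30 min with CellTiter-Glo, precede the luminescence read.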

Experiment [10] in a line: qHTS assay to identify small molecule agonists of the NFkB signaling pathway - cell viability counter screen (AID 1159515). Also: series mostly up to about 61 µM; nearly all actives have a fitted effect of over 55% in size. Summed up: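 NFkB-bla ME-180 cells, 2,000/well, plated overnight at 37 C; compound added for 5 hr at 37 C. Viability read in the same wells as the bla reporter, by CellTiter-Glo luminescence after 30 min at room temperature.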
The nature of experiment [11]: qHTS assay to identify small molecule agonists of the endoplasmic reticulum stress response signaling pathway (AID 1159516; active = well fitted activation curve with a large enough effect in the signal ratio in the repeat runs, not every such curve was filed as active; the % refers to the signal ratio; also: potency is read from the fitted curve at half-maximal effect). In outline:
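CellSensor ESRE-bla HeLa cells, 1,500 per well, plated overnight, then exposed to compounds for 5 hr at 37 C. Beta-lactamase reporter read with LiveBLAzer B/G FRET substrate after 2 hr at room temperature, 405 nm excitation, 460 and 530 nm emission.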

Experiment [12] in a line: qHTS assay to identify small molecule agonists of the endoplasmic reticulum stress response signaling pathway - cell viability counter screen (AID 1159517). In outline:
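Cells, HeLa ESRE-bla; density, 1,500/well; dosing, 5 hr at 37 C, 5% CO2; readout, CellTiter-Glo luminescence after 30 min RT.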

Experiment [13] in a line: qHTS assay to identify small molecule antagonists of the retinoid-related orphan receptor gamma (ROR-gamma) signaling pathway - cell viability counter screen (AID 1159520; active = well fitted curve in the direction sought with a large enough effect in the repeat runs; an effect the other way counts as inactive or inconclusive; also: nearly all actives have a fitted effect of over 50% in size). In outline:
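Cytotoxicity was read from cellular ATP (CellTiter-Glo luminescence) after 16 hr at 37 C with 1 uM doxycycline induction. The inducer was added 2 hr after compound transfer to Tet-on ROR gamma CHO cells.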

Experiment [14] in a line: qHTS assay to identify small molecule agonists of the AP-1 signaling pathway - cell viability counter screen (AID 1159525). Also: nearly all actives have a fitted effect of over 55% in size. Summed up: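 Luminescent ATP readout (Cell Titer Glo, 30 min RT), normalised to DMSO and tetra n-octyl ammonium bromide controls. Cells were ME-180 AP-1-bla in 0.5% dialyzed FBS Opti-MEM, with a 5 h, 37 °C compound exposure.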
A short description of experiment [15]: qHTS assay to identify small molecule agonists of the AP-1 signaling pathway (AID 1159526).
In experiment [16] the target is Peroxisome proliferator-activated receptor delta (Homo sapiens) (UniProt Q03181). Briefly: qHTS assay to identify small molecule agonists of the peroxisome proliferator-activated receptor delta (PPARd) signaling pathway (AID 743212). Also: potency is read from the fitted curve at half-maximal effect. In outline: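 HEK293H UAS-bla reporter cells, human PPARd system; compounds delivered in DMSO after 5 h plating, then at 37 C. Beta-lactamase FRET read, 2 h RT substrate step.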
Chain of Peroxisome proliferator-activated receptor delta (Homo sapiens) (Q03181 whole entry, looked up): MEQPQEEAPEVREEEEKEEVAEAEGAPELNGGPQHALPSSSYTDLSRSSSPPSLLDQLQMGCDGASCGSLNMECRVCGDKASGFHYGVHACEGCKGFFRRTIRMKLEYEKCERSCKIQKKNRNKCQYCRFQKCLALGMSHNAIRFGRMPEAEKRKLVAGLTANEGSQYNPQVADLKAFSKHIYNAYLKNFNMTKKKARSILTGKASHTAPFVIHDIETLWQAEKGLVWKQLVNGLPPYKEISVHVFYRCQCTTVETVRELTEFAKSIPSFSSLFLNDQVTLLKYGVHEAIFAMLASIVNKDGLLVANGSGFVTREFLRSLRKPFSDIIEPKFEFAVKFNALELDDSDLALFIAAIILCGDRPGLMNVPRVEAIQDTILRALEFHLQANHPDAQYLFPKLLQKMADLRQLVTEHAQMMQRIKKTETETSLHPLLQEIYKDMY

Experiment [17] shares this target. Briefly: qHTS assay to identify small molecule antagonists of the peroxisome proliferator-activated receptor delta (PPARd) signaling pathway (AID 743215; active = well fitted inhibition curve with a large enough effect in the signal ratio in the repeat runs, not every such curve was filed as active; the % refers to the signal ratio;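 also: cells stimulated with agonist L165041 at 300 nM final during compound exposure; series mostly up to about 62 µM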). In outline:
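PPARd-bla HEK293H cells (UAS-bla reporter) preincubated 5 h, then given compound plus 300 nM final L165041 agonist for 17 h at 37 C. Beta-lactamase activity read by LiveBLAzer B/G FRET substrate fluorescence after 2 h at room temperature.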

In experiment [18] the target is Nuclear receptor ROR-gamma (Homo sapiens) (UniProt P51449). Briefly: qHTS assay to identify small molecule antagonists of the retinoid-related orphan receptor gamma (ROR-gamma) signaling pathway (AID 1159521; active = well fitted curve in the direction sought with a large enough effect in the repeat runs; an effect the other way counts as inactive or inconclusive). Summed up:
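Screening format: cell-based luciferase reporter in CHO cells with doxycycline-inducible RORγ. Compound pre-exposure lasts 2 h, doxycycline is 1 uM final, induction runs 16 h at 37 C, and ONE-Glo luminescence is read.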

Experiment [19] deals with Retinoic acid receptor RXR-alpha (Homo sapiens) (UniProt P19793). Description: qHTS assay to identify small molecule agonists of the RXR signaling pathway (AID 1159527). Also: potency is read from the fitted curve at half-maximal effect; nearly all actives have a fitted effect of over 35% in size. In outline: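 Fluorescence ratio readout (460 vs 530 nm) from GeneBLAzer RXR-alpha HEK 293T cells after 16 hr compound treatment; cells seeded 5 hr beforehand in low-serum, charcoal-stripped medium.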
Chain of Retinoic acid receptor RXR-alpha (Homo sapiens) (P19793 whole entry, looked up): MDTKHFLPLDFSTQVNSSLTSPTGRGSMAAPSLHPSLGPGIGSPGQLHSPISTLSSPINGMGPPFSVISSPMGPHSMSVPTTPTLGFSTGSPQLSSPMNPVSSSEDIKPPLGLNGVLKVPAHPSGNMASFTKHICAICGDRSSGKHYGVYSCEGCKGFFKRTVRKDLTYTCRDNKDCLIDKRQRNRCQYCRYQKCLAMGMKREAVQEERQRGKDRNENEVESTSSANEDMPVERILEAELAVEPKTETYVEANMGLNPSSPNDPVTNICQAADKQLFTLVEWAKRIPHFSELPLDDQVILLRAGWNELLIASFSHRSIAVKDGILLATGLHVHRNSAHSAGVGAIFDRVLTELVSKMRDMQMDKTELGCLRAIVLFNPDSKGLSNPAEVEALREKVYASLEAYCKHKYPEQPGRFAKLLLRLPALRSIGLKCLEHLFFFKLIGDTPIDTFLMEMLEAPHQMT

Experiment [20] addresses Vitamin D3 receptor (Homo sapiens) (UniProt P11473). Description: qHTS assay to identify small molecule antagonists of the vitamin D receptor (VDR) signaling pathway (AID 743223; active = well fitted inhibition curve with a large enough effect in the signal ratio in the repeat runs, not every such curve was filed as active; the % refers to the signal ratio). Summed up:
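Beta-lactamase activity in VDR-bla cells is measured by FRET substrate fluorescence (2 h, room temperature) after cells spend 16 h at 37C with test compound and 3 nM final 1alpha,25-dihydroxyvitamin D3.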

Chain of Vitamin D3 receptor (Homo sapiens) (P11473 whole entry, looked up): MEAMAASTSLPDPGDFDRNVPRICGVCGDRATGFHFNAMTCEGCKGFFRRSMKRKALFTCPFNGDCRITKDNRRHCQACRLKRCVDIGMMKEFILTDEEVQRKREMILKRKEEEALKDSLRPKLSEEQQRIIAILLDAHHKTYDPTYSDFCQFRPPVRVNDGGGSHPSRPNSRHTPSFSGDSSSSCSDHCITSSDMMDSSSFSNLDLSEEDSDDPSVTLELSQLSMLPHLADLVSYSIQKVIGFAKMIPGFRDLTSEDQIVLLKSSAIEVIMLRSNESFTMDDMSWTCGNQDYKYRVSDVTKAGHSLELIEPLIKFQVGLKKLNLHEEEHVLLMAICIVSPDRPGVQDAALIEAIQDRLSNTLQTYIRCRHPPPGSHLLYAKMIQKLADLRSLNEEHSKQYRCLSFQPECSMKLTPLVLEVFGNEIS

Regarding `C=CCBr`, the Potency entry in experiment [1], in experiment [2], in experiment [3], in [4], in [5] and in experiment [6] was “inactive” throughout. Besides, the Potency result in experiment [7], in experiment [8], in [9], in experiment [10], in experiment [11] and in [12] was “inactive” throughout. Further, the Potency result in experiment [13], in experiment [14] and in experiment [15] was “inactive” throughout.
For `COC(=O)c1cc(Oc2ccc(Cl)cc2Cl)ccc1[N+](=O)[O-]`, the Potency result in [1], in [16], in experiment [2], in experiment [17], in experiment [3] and in experiment [4] was “inactive” throughout. In addition, the Potency result in experiment [5], in experiment [6], in [7], in [9], in experiment [10] and in experiment [11] was “inactive” throughout. The Potency entry in [12], in experiment [14] and in experiment [15] was “inactive” each time. Further, the Potency in experiment [18] is 54.5 µM (active).
Turning to `CC(=O)[O-].CC(=O)[O-].O.O.[Zn+2]`, the Potency entry in [1], in experiment [2], in experiment [4], in [6], in [8] and in experiment [9] was “inactive” each time. In addition, the Potency result in experiment [10], in experiment [11], in experiment [12], in [13], in experiment [14] and in experiment [15] was “inactive” in each case.
For the compound `Oc1ccc2[nH]cc(CCCCN3CC=C(c4ccccc4)CC3)c2c1`, the Potency result in experiment [3], in experiment [6], in experiment [8], in [9], in experiment [10] and in [12] was “inactive” throughout. Moreover, the Potency result in [13] and in experiment [14] was “inactive” throughout. The Potency in [11] was 4.25 µM (active).
For `c1csc(-c2ccc(-c3cccs3)s2)c1`, the Potency result in [1], in experiment [2], in experiment [3], in experiment [4], in experiment [8] and in experiment [9] was “inactive” throughout. In addition, the Potency result in [10], in [12], in [13] and in experiment [14] was “inactive” throughout. In addition, the Potency in experiment [16] was 43.6 µM (active); in experiment [7], 24.5 µM (active); in experiment [11] it was 49 µM (active); in [19], 21.9 µM (active).
With `CNC(C)(C)Cc1ccccc1`, the Potency entry in experiment [1], in [16], in experiment [2], in experiment [17], in experiment [6] and in [7] was “inactive” in each case. The Potency entry in experiment [20], in experiment [9], in experiment [10], in experiment [11], in experiment [12] and in experiment [13] was “inactive” in each case. Further, the Potency entry in experiment [14] and in experiment [15] was “inactive” in each case.
For `O=c1[nH]c(Cl)c(Cl)cc1Cl`, the Potency entry in experiment [1], in experiment [16], in [17], in experiment [3], in experiment [4] and in experiment [5] was “inactive” throughout. Besides, the Potency entry in [6], in [7], in experiment [20], in experiment [8], in experiment [9] and in experiment [10] was “inactive” each time. For the same compound, the Potency entry in experiment [11], in [12], in [13], in [14] and in experiment [15] was “inactive” each time.
Take `Cc1c([N+](=O)[O-])cc2c(c1[N+](=O)[O-])C(C)(C)CC2(C)C`: the Potency entry in [16], in experiment [2], in experiment [17], in [4], in experiment [6] and in experiment [20] was “inactive” in each case. The Potency entry in experiment [9], in experiment [10], in experiment [11], in [12], in experiment [13] and in experiment [14] was “inactive” throughout.
For the compound `COP(=S)(NC(C)C)Oc1ccc(C)cc1[N+](=O)[O-]` (configuration not stated), the Potency result in experiment [1], in [16], in experiment [2], in experiment [17], in experiment [3] and in [4] was “inactive” throughout. Moreover, the Potency entry in [5], in experiment [6], in experiment [7], in [20], in [8] and in experiment [9] was “inactive” throughout. The Potency result in experiment [10], in experiment [11], in experiment [12], in [13], in [14] and in [15] was “inactive” each time.
